Results: PubChem BioAssay AID1345083 (National Center for Advancing Translational Sciences (NCATS), 2018)
The campaign covered roughly 94,000 compounds. About 6,200 (6.6%) were called active. Another 31% or so got no clear call; they are omitted. Calls come from the whole dose curve; as a rule, active = well fitted inhibition curve with a large enough effect; inconclusive = small, poorly fitted or top-dose-only effect; inactive = flat fitted curve, though single readings scatter. The entries come from a sample that favours actives as a whole. Where a call stands in place of a potency, no number is given.

Experiment: Cytotoxic Profiling in HEK 293 Cell Line of Diverse Libraries Using Quantitative High-Throughput Screening; note: nearly all actives have a fitted effect of over 60% in size
Settings: HEK 293 viability, ATP luminescence (CellTiter-Glo), 48-72 h; series mostly up to 115 µM
Outline: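 CellTiter-Glo luminescence (cellular ATP) was read after 48 or 72 hr of compound exposure at 37 degree Celsius. Cells were HEK 293 plated at 250 cells/well.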
Potency is the fitted concentration of half-maximal effect.

Structure (SMILES) | Potency
COc1cccc(N2C(=O)NC(=NC3CCCC3)C23CCN(C(=O)c2ccc(C)cc2)C3)c1 (stereo unspecified) | inactive
CC(C)(C)n1nnnc1C1CC2(CCOCC2)C(=O)N1Cc1cccc(F)c1 (stereo unspecified) | inactive
O=C(NCc1ccc(Cl)nc1)c1cn2c(n1)CN([S+](=O)([O-])c1cccc(C(F)(F)F)c1)CC2 | inactive
CCOc1ccc2c(n1)CCN(C(=O)c1nccn1C)C2 | inactive
CCc1nc2c(c(-c3ccc(OC)cc3)n1)CCN(CC1CCCCC1)CC2 | inactive
Cc1noc(C)c1C(=O)N[C@@H]1CN(c2ccncn2)C[C@H]1CN(C)C | inactive
Cc1ccccc1C(=O)N1CCN(C(=O)c2nc3cccnc3n(C3CC3)c2=O)CC1 | inactive
O=C(N[C@H]1[C@H](O)[C@H](O)C[C@@H]1c1ccncc1)c1ccccn1 | inactive
CN(Cc1csc(-c2ccccc2)n1)c1cc(C2CC(O)C2)nc(N)n1 (stereo unspecified) | 25.1 µM (active)
CC(=O)N1CCC(c2nnc3n2C(C(=O)NCCCc2ccccc2)CC3)CC1 (stereo unspecified) | inactive
O=C(NCCc1ccccc1)C1CCCN1C(=O)c1cccc(-c2ccccn2)c1 (stereo unspecified) | inactive
COC(=O)c1c(NC(=O)c2ccccc2)c2cc(NC(C)C)cnc2n1CC1CCCO1 (stereo unspecified) | inactive
COCCCNC(=O)N1CCC(Cc2noc(-c3ccncc3)n2)C1 (stereo unspecified) | inactive
CN1[C@@H](CCC(=O)N2CCN(c3ccccn3)CC2)CNC(=O)[C@@H]2[C@H]1CCN2Cc1csnn1 | inactive
O=C(Nc1cccn2nc(C3CCC3)nc12)c1cccc(F)c1 | 39.8 µM (active)
CN1CCN(c2nc3c(c(=O)[nH]2)CCN(Cc2cccc4[nH]ccc24)CC3)CC1 | inactive
COc1ccc(C(=O)NCc2nnc3ccc(-c4ccccc4)nn23)c(OC)n1 | inactive
O=C(c1cccs1)C1CCCN(C(=O)COc2ccc(F)cc2F)C1 (stereo unspecified) | inactive
COc1cccc(CC(=O)N2CCC(N3C(=O)CCC3C(=O)NCc3ccccc3)CC2)c1 (stereo unspecified) | inactive
CC1=C[C@@H](CC#N)[C@H](C(C)C)C[C@H]1CC(=O)N1CCN(C)CC1 | inactive
O=C1NCc2ccccc2CC12CCCN(Cc1ccc(F)cc1O)C2 (stereo unspecified) | inactive
COCCOc1cc(=O)n2c(c1C(=O)NCc1ccccc1)CCOCC2 | inactive
COc1ccc(C(=O)NCC23CCC=C2N(C)C(=O)CC3)cc1OC (stereo unspecified) | inactive
COCCn1c(C)cc(C(=O)N2CCCC(c3[nH]ccc3C(N)=O)C2)c1C (stereo unspecified) | inactive
O=C(NC1CCCC1)NC1CC(c2nnc(CO)n2C2CC2)C1 (stereo unspecified) | inactive
CNC(=O)N1CCCC1c1nc(C2CN(C(=O)c3nccn3C)C2)no1 (stereo unspecified) | inactive

Structure (SMILES) | Potency
Fc1ccc(Nc2nc(-c3ccccc3F)no2)cc1 | 39.8 µM (active)
COc1ccccc1N1CCN([C@@H]2[C@H](O)[C@H](CO)O[C@@H]2CNC(=O)c2ccc(F)c(Cl)c2)CC1 | inactive
COc1ccc(CNC(=O)NCC(=O)N2CCCCCCNC(=O)CC2c2ccccc2)cc1 (stereo unspecified) | inactive
CN(C)[C@@H]1[C@@H](NC(=O)CCn2cnc3ccccc3c2=O)[C@H]2CCO[C@H]21 | inactive
COC(=O)NC1CCCN(c2ccc3nnc(C)n3n2)C1 (stereo unspecified) | inactive
CCc1cc(=O)n(CC(=O)Nc2cc(OC)cc(OC)c2)c(N2CCOCC2)n1 | inactive
CS(=O)(=O)N1CCCN(C(=O)CN2CCCCCC2)CCNC(=O)CC1c1ccccc1 (stereo unspecified) | inactive
Cc1ccc(-c2cn3cc(C(=O)NCc4cccnc4)nc3s2)cc1 | 44.7 µM (active)
CC1=NS(=O)(=O)N(Cc2ccc(Cl)cc2)C=C1C(=O)O | inactive
CC1(C)[C@H](Cc2cc(-c3ccccc3)on2)C[C@@H]1NCC1CC1 | 100 µM (active)
Cn1nccc1CN1CCC(N2Cc3ccccc3C2=O)CC1 | inactive
COc1ccc(CCC(=O)NCC(=O)N2CCCCCCNC(=O)CC2c2ccccc2)cc1 (stereo unspecified) | inactive
CC1(c2ccccc2)N(Cc2ccccc2F)C(=O)OC12CCN(Cc1c[nH]c3ccccc13)CC2 (stereo unspecified) | 20 µM (active)
Cc1cc(C(=O)N2CCC(N3C(=O)C(OCC4CC4)C34CCOCC4)CC2)nn1C (stereo unspecified) | inactive
O=C(Cc1cccnc1)N1CCc2onc(-c3ccc(F)c(F)c3)c2C1 | inactive
Cc1cc2nc3n(c(=O)c2n1CC(=O)NC1CCCCC1)CCCC3 | inactive
Cc1ccc(OCC(=O)NCc2cccnc2N2CCOCC2)cc1 | inactive
Cc1c(-c2ccc(F)cc2)[nH]c2ccc(CNC(=O)c3ccc(CO)o3)cc12 | 31.6 µM (active)
COc1ccccc1Nc1ccnc(N2CCC(C(=O)NCc3cccc(Cl)c3)CC2)n1 | 39.8 µM (active)
COc1ccc(OC)c(CNC(=O)CC2C(=O)NCCN2CC=C(C)C)c1 (stereo unspecified) | inactive
O=[S+]1([O-])NC2(CCN(Cc3ccccc3)CC2)COc2ccccc21 | inactive
COc1ccc(C(=O)N2CCCN(C(=O)C3CC3)C(c3ccccc3)CC(=O)NCC2)cn1 (stereo unspecified) | inactive
COc1ccccc1-c1cc(C(=O)NCc2cnn(C)c2)c2c(c1)N(C)CCO2 | inactive
COc1ccc(NC(=O)N2CCCC(Cc3noc(-c4ccccc4)n3)C2)cc1 (stereo unspecified) | 35.5 µM (active)
O=C(CCc1ccc2c(c1)CNCCO2)NCC1CC1 | inactive
COc1cccc(-c2cc(C(=O)Nc3cccc(F)c3)c3cnn(C)c3n2)c1 | 44.7 µM (active)

Structure (SMILES) | Potency
C=CCn1cc2c3c(cccc31)[C@H](CC(C)C)N[C@H](C(=O)NCC1CC1)C2 | 79.4 µM (active)
CCN(CC)C1CCOC2(CCN(C(=O)c3ccncc3)CC2)C1 (stereo unspecified) | inactive
COc1ccc(CNC(=O)c2ccc3c(c2)N(C)C2CCCCN2C3=O)c(OC)c1 (stereo unspecified) | inactive
O=[S+]([O-])(c1ccccc1)N1CCC2(CC(c3cccnc3)=NO2)C1 (stereo unspecified) | inactive
COc1ccc(NC(=O)N2C[C@@H](F)C[C@H]2C(=O)N2CCCCC2)c(C)c1 | inactive
COc1ccc(-n2nc(C)c([C@@H]3C=C[C@@H](NC(=O)Nc4ccccc4)C3)c2C)cc1 | 50.1 µM (active)
O=C(Nc1cccc(F)c1)N1CCCC(CN2CCOCC2)CC1 (stereo unspecified) | inactive
COCC1CN(C(C)=O)CC12CCN(Cc1cccc(C#N)c1)CC2 (stereo unspecified) | inactive
CC(=O)NCC(=O)N1Cc2ccccc2CC2(CCCN2Cc2cccnc2)C1 (stereo unspecified) | inactive
O=C(c1cnccn1)N1CCC2(COc3ncccc3[S+](=O)([O-])N2)C1 (stereo unspecified) | inactive
O=C(NCc1ccccc1)[C@@H]1Cc2nc[nH]c2CN1Cc1cccc(OC(F)(F)F)c1 | 70.8 µM (active)
CCN1CCC(N2CC[C@H](CO)[C@H](N(C)C)C2)CC1 | inactive
CCn1ccc(C(=O)N2CCCN(S(=O)(=O)c3ccccc3)CCC(=O)NCC2)n1 | inactive
O=C(c1ccc(F)cc1)N1CCC2(CC1)CC(OCC1CC1)CCO2 (stereo unspecified) | inactive
CCCCc1cc(C[C@H]2CNCC[C@H]2CC(=O)N2CCC(n3c(=O)[nH]c4ccccc43)CC2)no1 | inactive
COc1ccc(O[C@H]2COCCN(Cc3nccn3C)C2)cc1 | inactive
CC(C)CCN1CCC2(CC1)C(=O)NCN2Cc1ccc(Cl)cc1 | inactive
Cn1ccc(C(=O)N2C[C@H]3CN(C4CCOCC4)C[C@@]3(C(=O)O)C2)n1 | inactive
CN1C(=O)CC[C@]2(C(=O)NCc3ccc4c(c3)OCO4)CCCC[C@@H]12 | inactive
COc1ccc(CN2CCC3(CC2)CC(=O)c2ccc(Cl)cc2O3)cc1 | 39.8 µM (active)
O=S(=O)(Cc1ccccc1)N1CCCC(Cc2nncn2CC2CC2)C1 (stereo unspecified) | inactive
O=C(c1cccc(F)c1)N1CCC(CCOc2ccc(F)cc2)C1 (stereo unspecified) | 44.7 µM (active)
O=C(NCc1ccc(F)c(F)c1)C1CCCN(Cc2cccc(-c3cccs3)c2)C1 (stereo unspecified) | 5.62 µM (active)
N#Cc1cccc(C(=O)Nc2ccc([C@H]3OCC(=O)N(Cc4ccccc4)[C@@H]3CO)cc2)c1 | inactive
O=C(NC1CC1)c1ccc(CC2CCN(C(=O)C3CCOC3)CC2)cc1 (stereo unspecified) | inactive
CCCNC(=O)N(C1CCOCC1)C1CCN(S(=O)(=O)c2ccc(F)cc2)CC1 | inactive

Structure (SMILES) | Potency
O=C(c1ccc(Cl)cc1Cl)N1CCC(c2nnc3n2C(C(=O)N2CCN(c4ncccn4)CC2)CC3)CC1 (stereo unspecified) | inactive
O=C1CCCCCN1C1CCN(Cc2ccc(C(F)(F)F)cc2)CC1 | 31.6 µM (active)
c1cc(CN2CCOC[C@H]2c2ncc(-c3ccncc3)[nH]2)ccn1 | inactive
COc1ccc(-c2ccccc2C(=O)N2CCC(NC(=O)Cc3ccc(F)cc3)CC2)nn1 | inactive
OCc1cccc(-c2cc(C3=CCOCC3)c3cncn3c2)c1 | inactive
COc1ccc(CN2CCN(c3nc4ccccc4o3)CC2CCO)cc1C (stereo unspecified) | 35.5 µM (active)
COc1cccc(-c2ccc(CN3CCCC3C(=O)NCc3ccccc3Cl)cc2)c1 (stereo unspecified) | 31.6 µM (active)
O=C(c1ccc(Cl)cc1)N1CCCC(n2cc(-c3nc(-c4ccccc4)no3)nn2)C1 (stereo unspecified) | 35.5 µM (active)
O=C(Cn1ccn2nc(-c3ccc(F)cc3)c(CO)c2c1=O)Nc1ccc(F)cc1F | inactive
O=C1CC(c2ccccc2)N(C(=O)CNC(=O)c2cnccn2)CCCCCCN1 (stereo unspecified) | inactive
CC1(c2noc(C3CCOCC3)n2)CCN(Cc2c(F)cccc2Cl)CC1 | inactive
CNC(=O)C(C)(C)N1CCC[C@H]1C(=O)N(C)Cc1ccccc1 | inactive
CCN1c2cc(C(=O)NCc3ccccc3C(F)(F)F)ccc2C(=O)N2CCCCCC21 (stereo unspecified) | 39.8 µM (active)
O=C(NC1CCCCC1)C1CN(S(=O)(=O)c2cccc(Cl)c2)CC12CCOCC2 (stereo unspecified) | inactive
COc1ccc(-c2[nH]ncc2CN2CCCC(C(=O)NCc3ccccc3)CCNC(=O)CC2)cc1 (stereo unspecified) | inactive
CN(C)c1ccc(CNCC2(COc3ccc(S(C)(=O)=O)cc3)C[C@@H](O)[C@@H](O)C2)cc1 (stereo partly specified) | inactive
CC(C)(C)c1ccnc(N[C@H]2CO[C@H]3[C@@H]2OC[C@H]3OC(=O)Nc2cccc(C(F)(F)F)c2)n1 | 39.8 µM (active)
COc1cccc(-c2cccc(C(=O)N3CCCC3C(=O)NCC3CC3)c2)c1 (stereo unspecified) | inactive
COc1cccc(CC(=O)NC2CCN(c3cn[nH]c(=O)c3)CC2)c1 | inactive
CC(C)(C)CC(=O)Nc1ccc2c(N3CCOCC3)ncnc2c1 | inactive
Cn1nnc(-c2ccc(C(=O)N3CCC4(CCCO4)CC3)cc2)n1 | inactive
O=C1CCCCC(CNC(=O)c2ccncc2)N1 (stereo unspecified) | inactive
CN1CC(=O)N(c2cccnc2)Cc2c1ncnc2N1CCN(c2ccccn2)CC1 | inactive
